# Measurements from the supplement of paper PMC3334620.
# The full ranking holds about 33,000 sequences; the median of “E-score (-0.5 to 0.5)” is about -0.01, and the highest 2% start at about 0.26. What follows is part of a selection rich in the highest values, with near analogues and random picks from the rest.
# Biological target: Ste12 (UniProt P13574)
# Assay: PBM E-score (8-mer binding enrichment) (E-score (-0.5 to 0.5)); higher = stronger / more preferred TF binding
# Conditions: protein concentration: 200 nM; construct: GST-DNA-binding domain
# Description: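 Universal 'all 10-mer' protein binding microarrays (Agilent AMADID 015681) probed with GST-tagged S. cerevisiae TFs (full-length or DBD) made by in vitro transcription/translation (PURExpress), about 100-200 nM. Bound TF was detected with fluorescent anti-GST. Each ungapped 8-mer (which stands for itself and its reverse complement) is scored by the PBM enrichment score (E-score), a modified Wilcoxon-Mann-Whitney statistic from -0.5 to +0.5, computed with the Universal PBM Analysis Suite. Scale: above 0.35 generally sequence-specific binding.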
# Sequence of UniProt P13574 (P13574 whole entry): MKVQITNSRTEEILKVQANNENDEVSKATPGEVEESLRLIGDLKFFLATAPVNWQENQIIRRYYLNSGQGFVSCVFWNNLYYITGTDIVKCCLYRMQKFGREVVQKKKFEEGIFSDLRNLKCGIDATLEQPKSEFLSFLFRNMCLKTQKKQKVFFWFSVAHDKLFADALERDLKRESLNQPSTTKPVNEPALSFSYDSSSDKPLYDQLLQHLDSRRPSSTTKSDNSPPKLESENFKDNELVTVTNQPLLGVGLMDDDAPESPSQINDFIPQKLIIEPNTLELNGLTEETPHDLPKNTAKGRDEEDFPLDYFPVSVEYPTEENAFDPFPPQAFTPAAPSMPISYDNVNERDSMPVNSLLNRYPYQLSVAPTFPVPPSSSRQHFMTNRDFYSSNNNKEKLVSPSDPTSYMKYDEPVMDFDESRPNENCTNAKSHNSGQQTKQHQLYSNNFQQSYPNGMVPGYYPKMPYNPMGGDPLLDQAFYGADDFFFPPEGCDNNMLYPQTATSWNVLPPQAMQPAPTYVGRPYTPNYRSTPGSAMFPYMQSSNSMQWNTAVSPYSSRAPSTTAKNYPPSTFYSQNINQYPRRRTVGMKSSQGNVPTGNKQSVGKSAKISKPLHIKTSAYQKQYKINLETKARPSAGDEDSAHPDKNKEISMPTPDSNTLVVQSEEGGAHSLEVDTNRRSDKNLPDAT
row,Sequence,PBM E-score
1,GCTGGCCA,-0.00597
2,AAAAGTTT,0.283
3,CAATGAAA,0.258
4,GAAGACTA,-0.0635
5,CACTCCCA,0.0996
6,AAACGTGT,0.123
7,ATGTAAAT,0.113
8,ATTTGTTC,0.266
9,ACGTGAAT,0.0319
10,AAGATTGC,-0.0392
11,CGGGCGGA,-0.012
12,AAATCCGG,0.0201
13,ATTTCAAC,0.161
14,CCCTCCTC,0.0435
15,CGCTCCTC,-0.106
16,GATGAAAA,0.281
17,TAATATAA,0.287
18,CTCCAGAA,-0.152
19,AATTTTCG,0.128
20,AGTTTTGG,0.104
21,AAAAAAAC,0.331
22,ACAGCGAG,-0.00798
23,GAACCCGA,-0.0553
24,AGGAAACG,-0.105
25,AGTTTCTC,-0.0852

row,Sequence,PBM E-score
1,ATAAAAAA,0.248
2,CCGCGCGC,0.24
3,CGGCTATC,-0.174
4,CAACATGA,0.0787
5,CATTTTCC,0.123
6,GCCCTCGA,-0.216
7,GCACAGCA,-0.102
8,AGATACAT,0.00257
9,CTACAAAA,0.228
10,ATGTAATA,0.217
11,CCCAGCGA,-0.0316
12,ATTAATAG,0.283
13,ATTAATAA,0.289
14,CAAAAGAA,0.156
15,ATGTCTCA,0.289
16,CGCGCGCG,0.262
17,CATTCGAA,0.11
18,AAATGCAC,-0.00999
19,CGATGAAG,0.0893
20,GATTTCCC,-0.0998
21,CCCTTCAC,-0.0106
22,AATTTTAC,0.251
23,ATAGCATA,-0.011
24,CGTTTCTC,0.0338
25,CAGTTTTC,0.105

row,Sequence,PBM E-score
1,ACTAAAAG,0.1
2,ACAAAACG,0.35
3,CAAACATA,0.23
4,AACACTGG,-0.00819
5,CTGGGGGC,-0.233
6,GTTTCATA,0.481
7,GCTTTTAA,-0.0048
8,AGTAAACA,0.0888
9,TCTTGACA,-0.0432
10,ACATGGAC,-0.00801
11,CAGCGACC,-0.0234
12,ATGTTTCC,0.178
13,CAGCGTCG,-0.0332
14,CGAAACAG,0.244
15,CACCCAAC,-0.0687
16,TACCTAAA,0.138
17,CGTTTCTA,0.166
18,GAAATAAA,0.282
19,CATTTTAA,0.27
20,AAAGGGAT,0.00067
21,GCATTTTA,0.165
22,AGTGTTTC,0.332
23,ACCCGCCC,0.361
24,CGCCCCAG,0.0509
25,GCTGAGCC,-0.0937

row,Sequence,PBM E-score
1,AGTAGGAG,-0.119
2,CCGCGCGA,0.169
3,ACGTCAAA,0.0313
4,ACTCTGAT,0.146
5,AAATAAAA,0.291
6,GCCGCCCC,0.307
7,GTCACTAA,0.0793
8,AAAATTGA,0.226
9,CTTTAAAA,0.266
10,ATAATTTG,0.212
11,CAATCCGG,0.273
12,ACTAGGTC,-0.114
13,AACGCTAA,-0.0143
14,AGGAAAAA,0.16
15,GTGCGCAA,-0.0274
16,CGCCCCAC,0.272
17,AAGTAGCA,0.0754
18,ACTGGGTG,-0.107
19,CGGCCCGA,0.078
20,GATTTCAA,0.159
21,AAGAAAAC,0.275
22,CACACCAG,0.0883
23,CGTTATAA,0.143
24,AATAGTCA,-0.0559
25,ATAAATAG,0.0906

row,Sequence,PBM E-score
1,TAAACTAA,0.148
2,ACTAATAC,0.131
3,AACATTAT,0.125
4,AGCAGTAG,-0.168
5,AAACAATA,0.274
6,AATGAAGA,0.304
7,CAACAACC,0.0311
8,ACAGACTG,0.0359
9,CTCCTGGA,-0.166
10,CGCAATCA,0.0872
11,CCAAGAAC,-0.11
12,TCTAACAA,0.127
13,GTATGAAA,0.338
14,CGAGGGGA,0.0767
15,CAGTAGGC,-0.0958
16,CCCTCCCA,0.33
17,AGTGAGCG,-0.176
18,TAAACGCA,-0.0738
19,CCTGTTAC,0.151
20,AAATTTTA,0.132
21,GTATCAGA,0.119
22,AAAATTAC,0.188
23,AATATAAG,0.198
24,GTAAAAAC,0.206
25,AGCGATCG,0.00873

row,Sequence,PBM E-score
1,CACGAAAC,0.266
2,CACTTTGA,-0.032
3,AGTGTTTG,0.245
4,GGGGAAAA,0.112
5,ATTTGTTG,0.181
6,GGCTACCC,-0.285
7,CTCTTTAA,-0.122
8,AAAACCGC,0.0403
9,CTGTGAGA,-0.0675
10,ATAAAAAT,0.241
11,CCTTATTA,0.187
12,CTTAAAAA,0.22
13,GCGACCTA,-0.062
14,ACTTTGAT,0.11
15,TGTGTGAA,0.284
16,AGTGCGGA,0.0511
17,GCATGAAC,-0.0143
18,ACCCTCCA,-0.0426
19,ATCCGATA,0.063
20,CGGTCGAA,0.00203
21,AACGCCCT,-0.0731
22,CCCCTCCG,0.171
23,CAACACGC,-0.247
24,GAATCGAA,0.296
25,CAATCGAA,-0.021

row,Sequence,PBM E-score
1,ACAAAATC,0.291
2,AACTATCA,0.262
3,ACCCTCCT,-0.00559
4,GATTTTAA,0.201
5,ATTCCACC,0.113
6,GATCTGAA,0.0323
7,CAGCTGCG,-0.0692
8,CAAGACTG,-0.101
9,CAATTAGA,0.102
10,CGCCTAGA,-0.0727
11,ACGTTTCT,0.064
12,TCATCAAA,0.236
13,CTTTCATA,0.205
14,ACACTGTC,-0.0374
15,ACCATAAG,-0.16
16,AAGGGAGT,-0.232
17,AAATGAAG,0.257
18,AGCGACTA,-0.043
19,GCGAAGAC,-0.141
20,AAAAACCT,0.263
21,CCCGGCCG,-0.239
22,CGCGGGAA,0.161
23,GATTTATA,0.182
